The source of these data is paper PMC5540273 (PLoS ONE, 2017).
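Note: KINOMEscan kinase panel screen.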

The experiment concerns RPS6KA5(Kin.Dom.2-C-terminal). The note with it: concentration: 1 μM, replicates: in singlicate; n = 1.
In the case of `Cc1cccc(Nc2nc(N[C@H]3CCNC3)ncc2C(N)=O)c1.Cl` [GSK2197149], the “%Inh” value is given as 0%.
Take `O=C(Nc1ccccc1F)NC1CCN(c2ccnc(Nc3ccc(F)cc3)n2)CC1` [GSK1379800]: the “%Inh” value worked out at 26%.
As to `CN(C)S(=O)(=O)c1cc(-c2ccc3nccc(-c4cccc(S(N)(=O)=O)c4)c3c2)cnc1N` [GSK1669921], the “%Inh” value was 0%.
For `COc1ccc(CNC(=O)NC2CCN(c3ccnc(Nc4ccc(F)cc4)n3)CC2)cc1` [GSK1379788], the “%Inh” value was determined as 9%.
`Cl.Cl.NCC(C(=O)Nc1cc(Br)c(-c2ccnc3[nH]ccc23)s1)c1ccccc1` (stereo not shown) [GSK1269851]: the “%Inh” value is on record as 5%.
As to `COC(=O)Nc1nc2ccc(Oc3ccc(NC(=O)Nc4cc(C(F)(F)F)ccc4F)cc3)cc2n1C.Cl` [GW692089], the “%Inh” value was 0%.
Next, `Nc1ncc(-c2cccnc2)c2scc(-c3ccc4c(c3)CCN4C(=O)Cc3ccccc3)c12` [GSK683281]: 0%; `Cc1ccc(C(=O)Nc2ccc(Nc3ccnc4cc(-c5nccs5)ccc34)cc2O)cc1.Cl` [GW494702]: 0%; `Cn1cc(-c2[nH]c3cc(NC(=O)[C@H](N)C4CCCCC4)cc4c3c2C=NNC4=O)cn1`: 59%.
Take `CCc1ccc(-c2ccc3c(c2)-c2c(cnn2C)S(=O)(=O)N3C)cc1`: the “%Inh” value is listed as 0%.
Consider `Nc1ncc(-c2ccc3nccc(-c4ccncc4)c3c2)cc1S(=O)(=O)N1CCOCC1` [GSK1627798], for which the “%Inh” value is 0%.
`O=C(Nc1n[nH]c2nc(-c3ccc(O)cc3)ccc12)C1CC1` [SB-710363]: the “%Inh” value is on record as 53%.
Turning to `O=C(O)C(F)(F)F.O=C(O)C(F)(F)F.O=c1[nH]ccc2nc(N[C@@H]3CCCNC3)nc(Nc3ccc(S(=O)(=O)N4CCOCC4)cc3)c12` [GSK2177277], the “%Inh” value is 74%.
Turning to `COc1cccc(NC(=O)NC2CCN(c3ccnc(Nc4cc(OC)c(OC)c(OC)c4)n3)C2)c1` (stereo not shown) [GSK1379763], the “%Inh” value came to 35%.
In the case of `CCS(=O)(=O)c1ccc(OC)c(Nc2nccc(-c3c(-c4cccc(NC(=O)c5c(F)cccc5F)c4)nn4ncccc34)n2)c1` [GSK326180], the “%Inh” value is on record as 0%.
In the case of `COC(=O)Nc1nc2cc(Oc3ccc(NC(=O)Nc4cc(C(F)(F)F)ccc4F)cn3)ccc2[nH]1.Cl.Cl` [GW681170], the “%Inh” value is reported as 7%.
For the compound `COc1cc(Nc2nccc(N3CCC(NC(=O)Nc4cccc(C(C)=O)c4)C3)n2)cc(OC)c1OC` (stereo not shown) [GSK1379753], the “%Inh” value came to 6%.
With `COc1cc(Nc2nccc(-c3c(-c4cccc(NC(=O)c5c(F)cccc5F)c4)nn4ccccc34)n2)cc(OC)c1OC` [GSK323521], the “%Inh” value is given as 0%.
Turning to `Cl.Cl.NCC(NC(=O)c1cc(-c2ccccc2)c(-c2ccnc3[nH]ccc23)s1)c1ccccc1` (stereo not shown) [GSK1321561], the “%Inh” value was 0%.
With `Cl.c1ccc(-c2ccc3c(Nc4ccc5[nH]ncc5c4)ccnc3c2)nc1` [GW440137], the “%Inh” value is given as 34%.
In the case of `CCn1c(-c2nonc2N)nc2c(C#CC(C)(C)O)ncc(OCCCCN)c21.O=C(O)C(F)(F)F.O=C(O)C(F)(F)F` [GSK507274], the “%Inh” value turned out to be 74%.
On to `CN1CCN(CCCNc2nccc(-c3c(-c4ccc(F)cc4)nn4cc(C(F)(F)F)ccc34)n2)CC1` [GW621581], for which the “%Inh” value is given as 0%.
For `Cl.Cl.NCC(NCc1ccc(-c2ccnc3[nH]ccc23)s1)c1ccccc1` (stereo not shown) [GSK1321565], the “%Inh” value was determined as 53%.
As to `COc1cc(Nc2ncc3c(C)nc(-c4cc5ccccc5[nH]4)n3n2)cc(OC)c1OC` [GW869516], the “%Inh” value turned out to be 7%.
Take `Nc1ncnc2c1nc(-c1ccccc1)n2-c1ccccc1` [SKF-97293]: the “%Inh” value is listed as 11%.
Turning to `O=C(Nc1cccc(-c2nn3ccccc3c2-c2ccnc(Nc3cccc(C(F)(F)F)c3)n2)c1)c1c(F)cccc1F` [GSK292658], the “%Inh” value was 0%.
Turning to `CCCCc1nn2ncccc2c1-c1ccnc(Nc2ccc(N3CCN(C)CC3)cc2)n1` [GW684941], the “%Inh” value is given as 43%.
In the case of `Fc1ccc(-c2ncn(C3CCNCC3)c2-c2ccnc(Oc3ccc(-c4ccccc4)cc3)n2)cc1` [SB-245391], the “%Inh” value came out at 6%.
Consider `FC(F)(F)c1ccc(/C=C/c2cncnc2Nc2ccc3[nH]c(Cc4ccccc4)nc3c2)cc1` [GW709199], for which the “%Inh” value was determined as 6%.
Regarding `CC(=O)N1CCN(c2ccc(Nc3nccc(-c4sc(C(C)C)nc4-c4cccc(NS(=O)(=O)c5cccc(Cl)c5)c4)n3)cn2)CC1` [GSK1660437], the “%Inh” value is reported as 0%.
Consider `CC(=O)Nc1nc2cnc(Nc3cc(NC(=O)c4cccc(C5(C#N)CC5)c4Cl)ccc3C)nc2s1`, for which the “%Inh” value was 5%.
